This note sets out measurements from PubChem BioAssay (NCATS).

Assay [1] addresses Cytochrome P450 3A4 (Homo sapiens) (UniProt P08684). Kind of assay: qHTS Assay for Inhibitors and Substrates of Cytochrome P450 3A4 (AID 884). Also: series mostly up to about 57 µM; % is scaled to controls: 0 for no effect and ±100 for the full control effect; nearly all actives have a fitted effect of over 50% in size. An outline of the steps:
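Luminescent readout of luciferin produced by CYP3A4 (20 nM) dealkylation of Luciferin-PPXE, 25 uM (its KM). NADPH-driven reaction ran 60 min at RT after 10 min compound preincubation; data scaled to 57 uM ketoconazole as 100% inhibition.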
In general terms: qHTS replaces the single test concentration by a dilution series.

Assay [2] is described as follows: Confirmation and Secondary Assay for Modulators of Hemoglobin Beta Chain Splicing at IVS2 654 locus (AID 910).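 Also: per-well total GFP intensity by laser scanning cytometry after 2-day treatment; % of control where 0% means no effect.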 An outline of the steps:
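HeLa cells stably carrying EGFP interrupted by mutant beta-globin IVS2-654 intron (CMV-driven) were treated with compound for 2 days at 37C; corrected splicing was scored as total peak GFP intensity per well (488 nm excitation, 500-520 nm emission).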

The nature of assay [3]: Cell Viability - Mesenchymal (AID 546).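 Also: cells exposed to compound for 40 hours before reading; 0% = DMSO only and -100% = 100 µM tamoxifen.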 An outline of the steps: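 In this qHTS cytotoxicity format, glomerulus-derived human mesenchymal kidney cells received compound for 40 hr, then luciferase-based ATP quantitation. Concentration-response data were fitted with the Hill equation.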
Assay [4] is described as follows: Cellular Toxicity (caspase-3) HepG2 (AID 654).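 Also: cells exposed to compound for 16 hours before reading; 0% = DMSO alone and 100% = caspase signal from 100 µM tamoxifen.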 An outline of the steps:
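Caspase 3/7 activation in HepG2 is measured as rising luminescence after a 16 hr treatment at 37 °C. Values are scaled between DMSO basal and 100 uM tamoxifen, and AC50 is fitted with the Hill equation.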

Assay [5] in a line: Cellular Toxicity (caspase-3) Jurkat (AID 655).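 Also: cells exposed to compound for 16 h at 37 °C before reading.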 An outline of the steps:
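5000 Jurkat cells/well; compound 16 hr, 37 °C; Caspase-Glo 3/7 added, 20 min RT; luminescence read. Norm: DMSO = 0%, tamoxifen 100 uM = 100%. AC50, Hill model.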

Assay [6] in a line: Cellular Toxicity (caspase-3) HUV-EC-C (AID 656).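 Also: 0% = DMSO basal and 100% = 100 µM tamoxifen.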 An outline of the steps: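 qHTS; HUV-EC-C, 1000 cells/well; 5 hr settle, 16 hr cmpd, 37°C; Caspase-Glo 3/7, 20 min RT; luminescence. Norm: DMSO = 0%, tamoxifen 100 uM = 100%. Hill-fit AC50.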
Assay [7] is described as follows: Cellular Toxicity (caspase-3) BJ (AID 658).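 Also: 0% = DMSO basal and 100% = 10 µM staurosporine.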 An outline of the steps:
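Plated BJ cells (1000/well) rested 5 hr, received compound for 16 hr at 37 °C, then Caspase-Glo 3/7 reagent for 1 hr at room temperature before luminescence reading.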

Assay [8] in a line: Cellular Toxicity (caspase-3) Mesangial (AID 660).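 Also: combined caspase 3 and 7 activity read by Caspase-Glo luminescence; cells exposed to compound for 16 h before the caspase read.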 An outline of the steps: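 Seed cells derived from normal human renal glomeruli, incubate 5 h, add compounds across concentrations and incubate 16 h at 37 °C. Caspase 3/7 activation is then quantified by luciferase light, with AC50 derived by Hill modeling.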
Assay [9] is described as follows: Cellular Toxicity (caspase-3) H-4-II-E (AID 663).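 Also: cells exposed to compound for 16 hr before readout; 0% = DMSO basal and 100% = 100 µM tamoxifen.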 An outline of the steps: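 Caspase 3/7 activation measured in H-4-II-E cells in complete culture medium after 16 hr treatment at 37 °C, using luciferase-coupled substrate readout; AC50 values come from Hill-equation fits of normalized concentration-response data.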
The nature of assay [10]: Cellular Toxicity (caspase-3) Hek293 (AID 664).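 Also: cells exposed to compound for 16 h at 37 °C before readout.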 An outline of the steps: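 qHTS, HEK293 (human embryonic kidney), 16 h cpd exposure in complete medium. Caspase-3/7 activation = luminescence increase; normalized to DMSO/100 uM tamoxifen; Hill-fit AC50.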
A short description of assay [11]: Cellular Toxicity (caspase-3) N2a (AID 665).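 Also: compound exposure lasted 16 h at 37 °C before readout.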 An outline of the steps:
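Caspase-3/7 activation, measured as increased luminescence from aminoluciferin release, is quantified in mouse N2a cells exposed to compounds for 16 h. Values are normalized to DMSO and 10 uM staurosporine, with AC50 derived by Hill modelling.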

Assay [12] is described as follows: Cellular Toxicity (caspase-3) NIH 3T3 (AID 666).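 Also: caspase signal read after 16 h compound exposure; 0% = DMSO basal and 100% = 100 µM tamoxifen stimulation.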 An outline of the steps:
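Cells were plated at 1000 per well and incubated 5 hr at 37°C, then compound was added for 16 hr. Caspase-Glo 3/7 reagent followed for 20 min at room temperature before luminescence was read.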

Assay [13] can be described thus: Cellular Toxicity (caspase-3) Renal Proximal Tubule (AID 667).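 Also: cells exposed to compound for 16 hours at 37 °C before detection; 0% = DMSO basal and 100% = 10 µM staurosporine.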 An outline of the steps:
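AC50 derived by standard Hill fit of concentration-response data, normalized between DMSO basal and 10 uM staurosporine as 100% stimulation. Cells: primary rat kidney proximal tubule, 16 h treatment at 37 °C.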

In assay [14] the target is Cytochrome P450 2C19 (Homo sapiens) (UniProt P33261). As to the kind of experiment: qHTS Assay for Inhibitors and Substrates of Cytochrome P450 2C19 (AID 899). Also: % is scaled to controls: 0 for no effect and ±100 for the full control effect; nearly all actives have a fitted effect of over 60% in size. An outline of the steps:
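In 50mM KPO4, the reaction held 5nM enzyme and KM-level (10uM) Luciferin-H EGE; it ran 60 min at 37C after NADPH regeneration and a 10 min compound preincubation. Luminescence values were scaled to 57uM ketoconazole as complete inhibition.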

Assay [15] addresses Cytochrome P450 2C9 (Homo sapiens) (UniProt P11712). As to the kind of experiment: qHTS Assay for Inhibitors and Substrates of Cytochrome P450 2C9 (AID 883). Also: nearly all actives have a fitted effect of over 60% in size. Also: potency is read from the fitted curve at half-maximal effect. As to activity change, negative = inhibition: % is scaled to controls: 0 for no effect and ±100 for the full control effect. An outline of the steps:
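CYP2C9 deoxyluciferin hydroxylation, 37C, 60 min with NADPH regeneration; 10nM enzyme, 100uM Luciferin-H (KM). Glo detection reagent stopped reaction; luminescence normalized to sulphaphenazole (57uM) full inhibition.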

For assay [16], the target named is Cytochrome P450 3A4 (Homo sapiens) (UniProt P08684). As to the kind of experiment: qHTS Assay for Activators of Cytochrome P450 3A4 (AID 885). Also: nearly all actives have a fitted effect of over 65% in size. An outline of the steps: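 Luminescent readout of luciferin formed from 25 uM Luciferin-PPXE (KM level) by 20 nM CYP3A4 in 200 mM KPO4, with 60 min NADPH-driven reaction at room temperature after 10 min compound exposure. Ketoconazole (57 uM) defined 100% inhibition.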

The target in assay [17] is Cytochrome P450 2D6 (Homo sapiens) (UniProt P10635). Kind of assay: qHTS Assay for Inhibitors and Substrates of Cytochrome P450 2D6 (AID 891).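 Also: luciferin methyl ether substrate demethylated by CYP2D6 with NADPH regeneration; % is scaled to controls: 0 for no effect and ±100 for the full control effect; nearly all actives have a fitted effect of over 60% in size.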 An outline of the steps:
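Luminescent read-out of luciferin formed by 5 nM human CYP2D6 demethylating 30 uM Luciferin-ME EGE (Km level) over 60 min at room temperature after NADPH regeneration addition. Data normalized to full inhibition by 1.43 uM quinidine.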

A number with no mark means an inactive call. Results filed as inconclusive are left out. Activity calls are given as the source filed them. Calls follow the shape of the dose curve; as a rule, active = well fitted curve in the direction sought with a large enough effect; inconclusive = small, poorly fitted or top-dose-only effect, or another doubt; inactive = no such curve, though single readings can be large; an effect the other way counts as inactive or inconclusive.

Sequence of Cytochrome P450 3A4 (Homo sapiens) (P08684 whole entry, looked up): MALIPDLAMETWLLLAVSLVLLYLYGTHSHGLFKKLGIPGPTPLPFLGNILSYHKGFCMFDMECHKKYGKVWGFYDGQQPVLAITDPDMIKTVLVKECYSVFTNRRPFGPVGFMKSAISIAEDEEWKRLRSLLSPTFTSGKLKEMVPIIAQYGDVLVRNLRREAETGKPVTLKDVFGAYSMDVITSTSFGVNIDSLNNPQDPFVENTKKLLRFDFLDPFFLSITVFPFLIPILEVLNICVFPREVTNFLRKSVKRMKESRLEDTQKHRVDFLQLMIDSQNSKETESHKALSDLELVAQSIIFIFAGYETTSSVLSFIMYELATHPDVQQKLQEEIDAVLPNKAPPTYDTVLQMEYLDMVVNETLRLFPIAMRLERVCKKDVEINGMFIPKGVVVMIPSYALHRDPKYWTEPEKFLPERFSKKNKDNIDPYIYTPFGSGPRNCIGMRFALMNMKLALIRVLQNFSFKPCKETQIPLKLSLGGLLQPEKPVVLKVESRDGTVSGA
Sequence of Cytochrome P450 2C19 (Homo sapiens) (P33261 whole entry, looked up): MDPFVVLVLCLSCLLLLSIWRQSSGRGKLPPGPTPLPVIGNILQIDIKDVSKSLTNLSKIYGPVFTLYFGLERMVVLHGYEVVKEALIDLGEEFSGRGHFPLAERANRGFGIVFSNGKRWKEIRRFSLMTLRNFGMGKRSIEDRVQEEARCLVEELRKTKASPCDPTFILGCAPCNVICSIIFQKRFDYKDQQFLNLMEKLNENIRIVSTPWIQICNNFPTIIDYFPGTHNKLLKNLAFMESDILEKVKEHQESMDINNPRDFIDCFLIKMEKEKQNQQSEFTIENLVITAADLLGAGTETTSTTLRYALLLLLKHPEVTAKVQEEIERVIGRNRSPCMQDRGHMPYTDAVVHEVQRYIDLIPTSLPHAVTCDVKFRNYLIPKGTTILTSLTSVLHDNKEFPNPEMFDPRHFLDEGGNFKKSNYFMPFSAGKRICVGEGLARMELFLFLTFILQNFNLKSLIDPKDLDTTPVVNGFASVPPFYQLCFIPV
Sequence of Cytochrome P450 2C9 (Homo sapiens) (P11712 whole entry, looked up): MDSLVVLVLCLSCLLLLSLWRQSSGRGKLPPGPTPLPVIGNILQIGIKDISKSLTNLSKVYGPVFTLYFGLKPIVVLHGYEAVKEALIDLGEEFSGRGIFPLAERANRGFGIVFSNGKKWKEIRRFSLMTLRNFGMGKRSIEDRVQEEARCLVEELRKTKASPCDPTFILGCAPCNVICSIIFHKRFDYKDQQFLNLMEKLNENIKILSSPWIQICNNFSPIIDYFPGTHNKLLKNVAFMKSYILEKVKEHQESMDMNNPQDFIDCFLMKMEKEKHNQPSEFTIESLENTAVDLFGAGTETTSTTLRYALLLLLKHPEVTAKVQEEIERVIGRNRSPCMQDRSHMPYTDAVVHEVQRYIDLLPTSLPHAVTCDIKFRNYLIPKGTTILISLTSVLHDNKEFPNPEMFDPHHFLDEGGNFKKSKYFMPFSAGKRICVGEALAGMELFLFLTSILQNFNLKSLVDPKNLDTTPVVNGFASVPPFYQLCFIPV
Sequence of Cytochrome P450 2D6 (Homo sapiens) (P10635 whole entry, looked up): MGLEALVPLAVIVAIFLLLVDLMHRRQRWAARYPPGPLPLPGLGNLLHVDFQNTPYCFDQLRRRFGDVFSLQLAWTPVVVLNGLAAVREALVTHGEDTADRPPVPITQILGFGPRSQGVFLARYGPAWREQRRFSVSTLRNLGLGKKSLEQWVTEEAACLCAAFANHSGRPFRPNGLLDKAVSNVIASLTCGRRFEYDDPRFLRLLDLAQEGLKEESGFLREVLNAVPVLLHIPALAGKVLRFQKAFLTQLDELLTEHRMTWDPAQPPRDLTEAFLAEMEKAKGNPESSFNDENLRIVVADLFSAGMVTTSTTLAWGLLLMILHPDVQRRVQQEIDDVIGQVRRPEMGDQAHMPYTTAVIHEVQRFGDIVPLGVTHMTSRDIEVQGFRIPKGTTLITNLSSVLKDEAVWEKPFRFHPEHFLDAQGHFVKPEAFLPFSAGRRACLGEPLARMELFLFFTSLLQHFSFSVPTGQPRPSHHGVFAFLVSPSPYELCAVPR

As to `CCOC(N)=O`, the outcome in [1] and in assay [2] was inactive.

With `CC(=O)Nc1ccc(C(=O)O)cc1`, the compound was called inactive in assay [3], in assay [4], in [5], in assay [6], in [7] and in [8]. For the same compound, the outcome in assay [9], in assay [10], in assay [11], in assay [12], in assay [13] and in assay [1] was inactive.

Consider `O=C(Cn1ccnc1[N+](=O)[O-])NCCO`, for which the compound was classed as inactive in [1] and in assay [2]. Further, the Potency result in assay [14] is “inactive”.

On to `Cn1c(=O)c2c(ncn2CCO)n(C)c1=O`, for which the compound was called inactive in [1] and in assay [2].

As to `Cc1cc(NC(=O)C2=C(O)c3ccccc3S(=O)(=O)N2C)no1`, the outcome in assay [1] and in assay [2] was inactive.

As for `FC(F)(F)C(Cl)Br` (centres undefined), the call in [3], in [4], in assay [5], in assay [6], in assay [7] and in assay [8] was inactive. For the same compound, the call in [9], in assay [10], in assay [11], in [12], in assay [13] and in assay [1] was inactive.

Turning to `Cc1cccc(Nc2ccccc2C(=O)O)c1C`, in assay [15], the Potency is 7.94 µM (active). Also, the compound was called inactive in assay [1] and in [2].

Take `CCCCCCCC(=O)OCC(COC(=O)CCCCCCC)OC(=O)CCCCCCC`: the call in [3], in assay [4], in [5], in [6], in assay [7] and in assay [8] was inactive. The call in assay [9], in [10], in [11], in [12], in [13] and in assay [1] was inactive.

Take `CC(=O)NS(=O)(=O)c1ccc(N)cc1`: the compound was classed as inactive in assay [3], in assay [4], in [5], in assay [6], in assay [7] and in [8]. Also, the outcome in assay [9], in [10], in assay [11], in assay [12], in [13] and in assay [2] was inactive.

With `O=C(O)c1ccccc1C(=O)Nc1ccc(S(=O)(=O)Nc2nccs2)cc1`, the compound was classed as inactive in assay [1], in [16] and in assay [2].

For `O=C1c2cccc(O)c2C(=O)c2c(O)cccc21`, the compound was called inactive in [3], in assay [4], in assay [5], in [6], in [7] and in assay [8]. Besides, the outcome in assay [9], in assay [10], in [11], in assay [12], in [13] and in assay [1] was inactive. Besides, the result in assay [2] was inactive.

Consider `O=C(O)CCCCC1CCSS1` (centres undefined), for which the result in assay [3], in assay [4], in assay [5], in assay [6], in assay [7] and in [8] was inactive. Further, the compound was classed as inactive in assay [9], in [10], in assay [11], in [12], in assay [13] and in assay [1]. The outcome in assay [2] was inactive.

`C[C@@H]1CCC[C@H](C)N1`: the Potency result in assay [15] and in assay [14] was “inactive” each time.

Consider `O=C(c1ccccc1)C(O)c1ccccc1` (centres undefined), for which the outcome in [3], in assay [4], in assay [5], in assay [6], in assay [7] and in assay [8] was inactive. Further, the compound was classed as inactive in assay [9], in assay [10], in assay [11], in assay [12], in assay [13] and in [1].

For the compound `CC(=O)Nc1ccccc1`, the outcome in assay [3], in assay [4], in [5], in assay [6], in assay [7] and in assay [8] was inactive. For the same compound, the call in [9], in assay [10], in [11], in assay [12], in assay [13] and in assay [1] was inactive. The compound was classed as inactive in assay [2].

`CCCCOC(=O)c1ccc(N)cc1`: the outcome in assay [3], in assay [4], in assay [5], in [6], in assay [7] and in assay [8] was inactive. For the same compound, the call in [9], in assay [10], in [11], in assay [12], in assay [13] and in [2] was inactive.

In the case of `C[N+]1(C)CCCC(OC(=O)C(O)(c2ccccc2)c2ccccc2)C1` (centres undefined), the call in assay [1] and in assay [2] was inactive.

With `NS(=O)(=O)c1ccc(C(=O)O)cc1`, the Potency result in assay [15], in assay [17] and in assay [14] was “inactive” throughout. Further, the activity change, negative = inhibition in [1] is -0.84% [at 11.4 µM].

Consider `COc1ccc(O)cc1`, for which the compound was classed as inactive in assay [3], in assay [4], in assay [5], in [6], in assay [7] and in assay [8]. The compound was called inactive in assay [9], in [10], in [11], in assay [12], in assay [13] and in assay [1].

Turning to `Cc1cc(=O)[nH]c(=S)[nH]1`, the result in assay [3], in [4], in assay [5], in [6], in assay [7] and in assay [8] was inactive. In addition, the compound was called inactive in assay [9], in [10], in [11], in assay [12], in assay [13] and in assay [1]. Also, the compound was called inactive in [2].
